The structures appear in SMILES notation. Values without a mark were called inactive. The source made the active and inactive calls. No stated cut-off is given here; in the data, active means fold change mostly below about -2 (no sharp cut-off); inactive means mostly above about -1.8.

16 compounds from PubChem BioAssay AID1259240 (Keith Lab, Institute of Cancer Science, University of …, 2017) can be followed below.

The test is described as follows: TERT promoter activity modulators, primary screen, cell-based, luciferase reporter, human (AID 1259240). Conditions: A2780 TERT promoter luciferase reporter, 16 h; at 20 µM, fold versus average of vehicle-only wells. A general note: In a reporter assay the amount or activity of a reporter protein is the signal.
With `COCCCN1CN=C(Nc2nc(C)c3ccc(C)cc3n2)NC1`, the fold change was -1.94.

On to `COc1cccc(-c2cc(N)n(S(=O)(=O)c3cccc4nsnc34)n2)c1`, for which the fold change was 1.15.

Turning to `O=S(=O)(NCc1ccc2c(c1)OCO2)c1cccc2cccnc12`, the fold change was -1.35.

As to `COc1cc2c(c(OC)c1)C(c1ccc(Br)cc1)CC(=O)N2` (stereo unspecified), the fold change was 1.09.

Turning to `O=C1C2C(c3cccs3)NC(Cc3ccccc3)(C(=O)O)C2C(=O)N1c1ccc(F)cc1` (stereo unspecified), the fold change was -1.06.

With `O=C(CC1(O)C(=O)Nc2ccccc21)c1cc2ccccc2o1` (stereo unspecified), the fold change was 1.08.

As for `N=C1C(c2nc3ccccc3c(=O)[nH]2)=C(O)CN1c1ccc(Cl)c(Cl)c1`, the compound was classed as active.

With `Cc1cc(C)n(-c2nc3cc(Cl)ccc3nc2Cl)n1`, the fold change is 1.03.

`c1cc2nncn2nc1NCCCN1CCOCC1`: the fold change is -1.08.

Take `Cc1cc(/C=C2/SC(=S)N(CC(=O)O)C2=O)c(C)n1-c1ccncc1`: the fold change is -3.58 (active).

Consider `COc1ccc(-c2cc(C(F)(F)F)nc(SCCC(=O)N3CCN4CCCC4C3)n2)cc1` (stereo unspecified), for which the fold change was -1.73.

In the case of `Cn1c(SCc2nc(-c3ccccc3)no2)nnc1-c1ccco1`, the fold change is -2.04 (active).

For the compound `CCOC(=O)C1=C(CS(=O)(=O)c2ccccc2)NC(=O)NC1c1cccc(Br)c1` (stereo unspecified), the fold change was 1.6.

Regarding `Cc1ccccc1-c1nc(CSCC(=O)O)c(C)o1`, the fold change was -1.01.

For the compound `CCC(CC)c1nnc(NC(=O)Cn2cnc3c2c(=O)n(C)c(=O)n3C)s1`, the fold change was -1.36.

`Cc1ccc(C)c(N2CCN(C(=O)CCCc3nnc4n5nc(C)nc5c5ccccc5n34)CC2)c1`: the fold change was -1.04.
